An excerpt weighted towards active compounds, which were near 19% of everything screened.
Gal4-VP16 FLuc = VP16 counterscreen qHTS for inhibitors of ROR gamma transcriptional activity | Drosophila S2 Gal4-VP16 UAS-luciferase, luminescence, 20 h | Potency, µM (highest dose often 53.6 µM), without a hit: top-dose activity, negative = inhibition, actives largely listed as inhibitors | actives 3.5% (n = 310,000) | AID 2546, 2010;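 also: Gal4-VP16 expression switched on by copper sulfate through the metallothionein promoter; nearly all actives have a fitted effect of over 50% in size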
TDP1 block = qHTS Assay for Inhibitors of Tyrosyl-DNA Phosphodiesterase (TDP1) | Tyrosyl-DNA phosphodiesterase 1 (Homo sapiens), Q9NUW8 | recombinant TDP1, AlphaScreen DNA substrate cleavage | Potency, µM (top dose mostly 130 µM), inactives show at the top dose activity change, negative = inhibition, most hits filed as inhibitors | actives 0.28% (n = 350,000) | AID 485290, 2010; also: nearly all actives have a fitted effect of over 40% in size
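Steps: enzyme plus compound, 15 min RT; add biotin/phosphotyrosine-FITC oligonucleotide (15 nM final), react 5 min; add donor/acceptor beads (10 ug/ml final), 10 min; read AlphaScreen. Tdp1 at 1 nM final.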
DT40 TDP1 CPT = qHTS for Inhibitors of human tyrosyl-DNA phosphodiesterase 1 (TDP1): qHTS in cells in presence of CPT | actives 12% (n = 420,000) | chicken DT40 Tdp1-/-;hTDP1 cells + 20 nM CPT, ATP luminescence, 48 h | Potency, µM (titrated, usually from 46.2 µM), for inactives: at the highest dose activity change, negative = growth inhibition, hits mostly inhibitors | AID 686979, 2013; also: nearly all actives have a fitted effect of over 55% in size
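Chicken DT40 Tdp1-/- cells stably complemented with human TDP1 were seeded at 400 cells/well in medium containing 20 nM camptothecin, exposed to pin-transferred compounds, and grown at 37 °C for at least 48 hr. Viability was read as ATP luminescence.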
RORgamma inh = qHTS for inhibitors of ROR gamma transcriptional activity. Drosophila S2 Gal4-RORgamma UAS-luciferase reporter, 20 h. Potency, µM (highest dose often 53.6 µM), for the others: at the top dose activity change, negative = inhibition, most hits filed as inhibitors. actives 5.4% (n = 310,000). Nuclear receptor ROR-gamma (Mus musculus), P51450. AID 2551, 2010; also: nearly all actives have a fitted effect of over 60% in size
Target sequence (P51450 whole entry, looked up, the tested form may be a part): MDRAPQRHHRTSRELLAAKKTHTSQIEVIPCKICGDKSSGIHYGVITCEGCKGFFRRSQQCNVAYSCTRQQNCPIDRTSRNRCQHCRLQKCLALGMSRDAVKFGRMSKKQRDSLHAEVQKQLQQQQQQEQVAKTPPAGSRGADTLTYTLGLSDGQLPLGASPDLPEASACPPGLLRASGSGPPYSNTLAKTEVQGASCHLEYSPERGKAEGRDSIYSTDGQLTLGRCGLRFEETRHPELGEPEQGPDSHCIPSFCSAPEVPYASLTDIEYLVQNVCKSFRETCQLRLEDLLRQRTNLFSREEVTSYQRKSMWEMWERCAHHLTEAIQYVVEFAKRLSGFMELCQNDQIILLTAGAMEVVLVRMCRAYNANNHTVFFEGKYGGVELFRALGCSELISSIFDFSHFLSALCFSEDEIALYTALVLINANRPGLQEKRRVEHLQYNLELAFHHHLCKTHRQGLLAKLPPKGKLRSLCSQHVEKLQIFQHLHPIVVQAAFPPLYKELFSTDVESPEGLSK
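Read-out: Photinus luciferase luminescence; inhibitors lower reporter signal. Insect Schneider cells with Gal4-ROR gamma fusion under metallothionein promoter, UAS reporter; 700 uM final copper sulfate induction, 20 hr, ambient temperature.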
TDP1 cell noCPT = qHTS for Inhibitors of human tyrosyl-DNA phosphodiesterase 1 (TDP1): qHTS in cells in absence of CPT; DT40 Tdp1-/- hTDP1 cells, no CPT, ATP luminescence, 48 h; Potency, µM (top dose mostly 46.2 µM), inactives show at the highest dose activity change, negative = growth inhibition, hits mostly inhibitors; actives 15% (n = 420,000); AID 686978, 2013; also: nearly all actives have a fitted effect of over 55% in size
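Readout: luminescence from CellTiter-Glo after 30 min in the dark at RT. Cells: DT40 Tdp1-/- with stable hTDP1, 400/well. Exposure: compounds alone, ≥48 hr, 37 °C.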
Starred values were filed as active, the others as inactive; ? = inconclusive; . = no result given; [ ] = dose if it differs, or a comment. Calls follow the shape of the dose curve; as a rule, active = well fitted curve in the direction sought with a large enough effect; inconclusive = small, poorly fitted or top-dose-only effect, or another doubt; inactive = no such curve, though single readings can be large; an effect the other way counts as inactive or inconclusive. % is scaled to controls: 0 for no effect and ±100 for the full control effect; potency is read from the fitted curve at half-maximal effect.

SMILES	Gal4-VP16 FLuc	TDP1 block	DT40 TDP1 CPT	RORgamma inh	TDP1 cell noCPT
O=C1Nc2cc3c(cc2C1=O)sc1ccccc13	-25%	.	21µM*	?	29µM*
O=C(CSc1nc2ccccc2c(=O)n1-c1ccc(F)cc1)NC1CCS(=O)(=O)C1 (stereo not given)	.	-11%[0.505 µM]	-5%	.	-6%
O=C(NNC(=O)c1cnccc1C(F)(F)F)c1ccccc1	4%	0%	2%	2%	-1%
CCOn1c(=O)c(-c2cccs2)[n+]([O-])c2ccccc21	0%	5%	-10%	12%	-9%
CCOc1ccc(/C=N/NC(=O)c2ccc(CSc3nc4ccccc4[nH]3)cc2)cc1	-5%	-1%	23µM*	-7%	23µM*
O=C(N/C=C\n1cnc2cc(C(F)(F)F)ccc21)c1ccc([N+](=O)[O-])cc1	0%	0%	-3%	1%	-23%
Cc1c(Cl)cccc1NC(=S)N1CCN(Cc2ccccc2)CC1	?	7%	-28%	10µM*	-14%
COc1ccc(CN2CCSCC2)c(C)c1C	-6%	.	7%	-13%	-13%
CCCCCCCCN=C(N)c1ccc(C(=O)OCC2CCCCC2)cc1	2%	9%	.	7.9µM*	.
CCn1c(-c2c[nH]c3ccccc23)n[nH]c1=S	-10%	?	?	?	-12%
Clc1ccc2c(NCc3ccccn3)ccnc2c1	-1%	.	?	-1%	-13%
COCCNC(=O)CSc1nc(-c2ccc(C)cc2)nc2c1c(=O)n(C)c(=O)n2C	.	8%	-15%	.	-2%
O=C(N/N=C/c1ccc2c(c1)OCO2)c1cccc2ccccc12	27%	-3%	2.1µM*	33%	3.3µM*
COc1ccc(/C(O)=C2/C(=O)C(=O)N(CCCC(=O)O)C2c2ccc(OC)cc2)cc1 (stereo not given)	-6%	-6%	7%	-15%	2%
Cc1noc(C)c1S(=O)(=O)N1CCC(C(=O)N2CCN(C(=O)c3ccco3)CC2)CC1	2%	4%	-2%	4%	14%
CC(C)Oc1ccc(CNC(=O)c2ccc(Cn3c(=O)c4cccn4c4cccnc43)cc2)cc1	.	-3%	?	.	0.46µM*
CC(C)NC(=O)c1sc2c(c1C(=O)Nc1cccnc1)CCCC2	-5%	0%	?	17%	?
CC(=O)N/N=C/c1c(C)[nH]n(-c2ccccc2)c1=O	11µM*	8%	-16%	5µM*	?
C/C(=N\NC(=S)NCCc1ccccc1)c1ccc(O)cc1O	?	-4%[0.0935 µM]	?	?	?
Cc1ccc(CN2CC(N3CCN(CCO)CC3)CS2(=O)=O)cc1 (stereo not given)	.	.	-7%	.	2%
CCCCCC[N+](C)(C)CC/C=C1/c2ccccc2Sc2ccc(Cl)cc21	-27%	5%	7.3µM*	30%	5.8µM*
CCC1=C[C@@H]2CN(C1)Cc1c([nH]c3ccccc13)[C@@](C(=O)OC)(c1cc3c(cc1OC)N(C)[C@H]1[C@@](O)(C(=O)OC)[C@H](OC(C)=O)[C@]4(CC)C=CCN5CC[C@]31[C@@H]54)C2	-15%	15%	0.06µM*	24%	0.053µM*
COc1ccc(Cc2nnc(NC(=O)c3ccc(OC)c(OC)c3)s2)cc1	-3%	.	23µM*	-2%	23µM*
C=CCn1c(SCC(=O)NCC2CCCO2)nc2scc(-c3ccccc3)c2c1=O (stereo not given)	-3%	2%	26µM*	17%	?
CCCCNC(=O)N1CCN(c2ccnc3cc(Cl)ccc23)CC1	?	.	21µM*	?	13µM*
SMILES	Gal4-VP16 FLuc	TDP1 block	DT40 TDP1 CPT	RORgamma inh	TDP1 cell noCPT
CCC1CN(C(=O)Nc2cccc(C)c2)c2cc(C)ccc2O1 (stereo not given)	-6%	4%	?	21%	21µM*
COc1cc(NC(=O)c2ccc(-c3cccc(F)c3)o2)ccc1NC(=O)c1ccccc1Cl	.	2%	18µM*	.	18µM*
O=C(NCc1ccc(F)cc1)c1cc(C2CCCN(C(=O)c3ccc4ccccc4c3)C2)on1 (stereo not given)	.	.	16µM*	.	16µM*
COc1ccc(NS(=O)(=O)c2cccc(C(=O)N3CCOCC3)c2)cc1	.	.	-23%	.	-35%
O=C(CCN1C(=O)C2C3C=CC(C4CC34)C2C1=O)Oc1ccc(Br)cc1 (stereo not given)	-4%	3%	33%	1%	-14%
COc1ccccc1-c1cn(-c2ccccc2)c(=S)[nH]1	5.6µM*	.	?	2.8µM*	21µM*
C=CCn1c(C)cc(C(=O)CSc2n[nH]c(N)n2)c1C	-7%	4%	-9%	28%	-24%
O=C(c1ccc2c(c1)OCO2)N1CCc2ccccc21	?	6%[0.0935 µM]	-21%	23%	?
Fc1ccccc1/C=N/NC(=S)Nc1ccc(Cl)cc1Cl	1.3µM*	5%	2.3µM*	0.63µM*	1.8µM*
O=C(Nc1ccncc1)c1cn(-c2ccccc2)nc1-c1cccs1	4%	-4%	?	20%	?
Cc1csc(NC(=O)c2ccc(N3CCCC3=O)cc2)n1	?	7%	-30%	2.5µM*	?
O=C(C1CCC1)N1CCN(S(=O)(=O)c2ccccc2)CC1	.	-1%	-7%	.	-6%
O=[N+]([O-])c1ccccc1COc1ccc(Cl)c2cccnc12	-8%	.	-15%	-26%	-23%
O=C(NCCc1ccccc1)c1ccc2nc(-c3ccco3)c(-c3ccco3)nc2c1	-5%	-2%	21µM*	-27%	18µM*
O=C(Nc1ccc(F)cc1)C1CCN(C(=O)c2ccc(F)cc2)CC1	.	-2%[56.1 µM]	-1%	.	1%
O=C(CSc1nccn1-c1ncc(C(F)(F)F)cc1Cl)c1ccc(Br)cc1	?	5%	-26%	11µM*	?
O=[N+]([O-])c1cc(Br)cc(/C=N/n2cnnc2)c1O	14%	-2%	-26%	8%	?
COc1ccc(-c2noc(C3CCCN(C(=O)c4ccccc4C)C3)n2)cc1 (stereo not given)	?	.	16µM*	?	12µM*
